Source: PubChem BioAssay AID1159506 (National Center for Advancing Translational Sciences (NCATS), 2015)
In all, about 59,000 sequences were measured (the read-out: median about -0.00055, lowest 2% from about -2 on). The full list was thinned out, with the lowest values kept by preference.

test: Identification of proteins required for the processing of the EWS-FLI1 nascent transcript; conditions: TC32 Ewing sarcoma NR0B1-luc vs CMV-luc (EWS-FLI1 target promoter against control promoter), 48 h; screened at 20 nM (by protocol);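 further: robust z of luciferase light less the median z of siRNAs with the same seed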
Summary of the method: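 Parallel TC32-NR0B1-luc and TC32-CMV-luc reverse transfections with 20 nM siRNA in RPMI-1640/10% FBS, luciferase measured 48 h later. Seed-adjusted z-scores from normalized, z-score-MAD transformed data; AllStars negative and siGL4 controls on each plate.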

Point of comparison: AGCUGUUCAAUGUCAAAGC against INMT, seed-corrected z-score -4.2. Against it:
- UAUGCUCAAAUACCUUUGC against CAT — higher, 0.148
- UAGUGCUUAUCCUAGAAUC against KLK8 — higher, 0.915
- AAACUACCCAAUUGUAAUC against OR9A4 — higher, 0.66
- AUGGUCUUGCCAUCUACCG against RABL2A — higher, -2.05
- AUCAAUUUGUCCUCCAUCC against RNPS1P1 — higher, -0.331
- GACAUGGCAGUGAGCUUCC against CBX2 — higher, -0.4
- UGCUCAAUCUGAUAGAUGG against TP63 — higher, -0.257
- UGUUUGAUCUGUAAAAUGG against C15orf32 — higher, -1.58
- AUGAUGUUCCUUGAAGUUC against DHRS2 — higher, -0.594
- UCUCAUCCAGGUACCAGCC against FTCD — higher, -0.292
- UGACAUACCAGAGGAAGUG against PLEKHH1 — higher, -0.0437
- UUGUUGACCAUAGCUACUC against EWSR1 — higher, -4.01
- AUAGAUACAGGUGAUGCAG against EGLN2 — higher, 1.45
- UACUCUCACAGCUUGCACC against KCTD18 — higher, -0.258
- UUGGGAAGCAGGUGCAUGC against LAIR1 — higher, -2.03
- UAGAGGCACCGAGUCAACG against DBF4B — higher, 0.153
- UGAGUUCCGACACUCCAUC against EIF4EBP1 — higher, 0.187
- UCUGCUUUCUGUACCCGAC against GATA3-AS1 — higher, -2.32
- UUUGUUACAAGCACCUACU against LOC730179 — higher, 0.536
- ACAGGUGCAUUGGACUUGG against KCTD15 — higher, -3.06
- UUGAUCACCUCAGAGGCCG against USE1 — higher, -1.2
- UUAUGCUAAAAUCUACUCC against TNKS2 — higher, -1.04
- AAUAGGUGUAAGUCCGUGC against NR5A2 — higher, -2.54
- UUAGUCCAGAGGUUUCAUC against PCAT18 — higher, -0.77
- UCACAAUUUAGUGUAAUAG against ETFBKMT — higher, 0.195
- UCGGUAAUCCGGGUGAAGC against FGF14-AS2 — higher, -0.163
- UCCUGGAUUGGGAAGGUGC against C9orf172 — higher, -0.383
- UGCAGUAGAAUUUACACGC against RB1 — higher, -2.42
- UUUGCUAUCAGGGAACAUC against SPRR2B — higher, -0.452
- UGAUGGUAGAGUUCCAGUG against MYBL2 — higher, -0.637
- UUGCUUAUGAGCUUGAUGG against MAST1 — higher, -2.39
- UAAGCGGUUCAUGCUGUGG against CPA5 — higher, -0.872
- UAGUGGAAGACGGAAAAGU against SFN — higher, -0.0924
- AGUAUAACCAGUGGGAGGC against EWSR1 — lower, -5.73
- UAUCUGAAGAUCUAGACUC against ZNF280D — higher, -0.0696
- UCCUUGACCAGAAAUCUCA against TRIM31 — higher, -0.472
- UACGUCAAACGGAACUUCC against LRPPRC — higher, -0.194
- UCAUGUAUAAACAGUCGCC against ALDH7A1 — higher, 0.368
- UUAGCAUGAUGAUCAAGGC against LIN28B — higher, 0.22
- UUAUAUAUCUCCUGGAGCG against AGPAT3 — higher, -0.537
- UGAGUUUCGAGAGCACAGU against MID1IP1 — higher, -3.02
- AAACUUUCUCCUUAAGGCC against PRR11 — higher, -0.21
- UUGCAAUUGAAUUCACAGC against SRI — higher, -0.0706
- UGAAGGAUUUGUGACAUAC against ZFP28 — higher, -0.0712
- UGUGGUUCCAAGGCACGUC against CCER2 — higher, -2.12
- UUCCUUGGGCCCUAUAUGU against FAM168A — higher, -0.129
- AACGUAGAAAAGCAUAUCG against DENND5B — higher, -0.0535
- UAUCUUGCUGGUGUGUGUG against MAX — higher, -0.878
- AUAGGCUUUAUCAAGAUCG against MPP5 — higher, 0.288
- UGAAUUUCUCGAAUCUGUG against SF3B1 — lower, -4.69
- UGACCGAUGACAGGUAUCU against MRGPRX3 — higher, -0.02
- UUUUGAGUGGGUAUCAACC against VIM — higher, 0.533
- UUCUGUGCUACUUUGUGCU against SSR3 — higher, 1.19
- UCCCUGAAUAGUGUGACAG against CCDC103 — higher, 0.246
- UUACAUCCAAUUGUAAAGG against C5orf22 — higher, -2.74
- UUUGCGAAACUCCAAGUCC against LMNB1 — higher, -0.159
- AAAAAUAUCUGUGAUUCUG against WNK1 — higher, 0.399
- UAGGCAUCGAUGUGGAAGC against TELO2 — higher, 2.04
- UCAGCAGAUCUUGACAGUC against LYZL6 — higher, 0.253
- CUGCUUCUGAGCGUUUGCG against MED14OS — higher, -2.09
- UUGCCGUAUAGGUAGUUUG against NPTX2 — higher, -0.552
- UAGGCGACGCCCUUUUUCU against H3.X — higher, -0.0707
- UUUGAGUCCUCAUGGGUGG against GTF3C4 — higher, 1.63
- UAGGUGUUGAUGAUCUCCC against XAB2 — higher, -2.44
- UUUGUCUCUGCGGAGGUUC against EIF3D — higher, -0.479
